Assay results as given in PubChem BioAssay (NCI).
This is part of a sample that, as a whole, favours compounds with a hit. Of some 83,000 tested, about 20% had one in any assay.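 Values shown are percent growth following 48 h exposure of cells in 96-well plates to a single concentration of compound; below 10 was considered active.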 Values without a mark were called inactive. Activity calls are given as the source filed them.

System: MCF7 breast
Assay: NCI-60 one-dose screen, 48 h (100 = growth as untreated, 0 = no growth, -100 = all killed)
Conditions: 10 µM unless noted

Row | Compound | growth
1 | CC1Cc2cc(F)ccc2-n2cccc21 (stereo not given) | 107%
2 | Cc1c(O)c(N=Nc2ccc(C(=O)O)c(O)c2)c2ccccc2c1O | 101%
3 | COc1ccc(-c2nc(Nc3nc4ccccc4[nH]3)nc(N)c2C#N)cc1 | 90.2%
4 | CC(C)(C)c1ccc([I+]c2ccc(C(C)(C)C)cc2)cc1 | 7.68% (active)
5 | C=CN(C)S(C)(=O)=O | 4.56% (active)
6 | CCOC(=O)C1CCCN1C(=O)C1(NC(C)=O)CCCC1 (stereo not given) | 99.3%
7 | COc1cc(OC)c(NC(=O)n2ncc3cc(Nc4ncnc5ccccc45)ccc32)cc1Cl | 98.1%
8 | Cc1ccc([C@@H]2C[C@H](O)Cc3ccccc3N2)s1 | 107%
9 | CCCCCCCCCCC1OC(C)CC(C)O1 (stereo not given) | 98.6%
10 | CCc1c(C)c2ccc(OCC(=O)N=Nc3c(O)[nH]c4ccccc34)c(C)c2oc1=O | -4.72% (active)
11 | COc1ccccc1Cn1cc2c(c1)-c1oncc1CC2 | 13.4%
12 | CC[C@H](Nc1ncnc2nc[nH]c12)c1nc2cccc(NCc3ccc(C(=O)NO)nc3)c2c(=O)n1-c1ccccc1 | 13.3%
13 | COc1ccc(CNCCCN2C(=O)c3ccc4c5c(ccc(c35)C2=O)C(=O)N(CCCNCc2ccc(OC)c(OC)c2OC)C4=O)c(OC)c1OC | -85% (active)
14 | O=C(N/N=C/c1coc2ccccc2c1=O)c1cc2oc(-c3ccccc3)cc2[nH]1 | 97.2%
15 | CCOC(=O)c1cc(C(=O)c2ccc(Br)cc2)n2cc(C)cc(C)c12 | 90%
16 | O=C(/C=C1\C(=O)N(Cc2ccccc2)c2ccccc21)c1ccc(OCCN2CCCCC2)cc1 | 3.98% (active)
17 | Cc1nnc(/N=C2\NC(=O)/C(=C/C=C/c3ccccc3)S2)s1 | 39.9%
18 | O=c1oc2ccc3ccccc3c2cc1-c1ccnc2[nH]c(=S)[nH]c(=O)c12 | 96.8%
19 | Cn1cnc2nc[nH]c2c1=S | 94.2%
20 | COc1ccc(Cn2cc3c(c2-c2ccc(O)cc2)CCc2cnoc2-3)cc1 | 14.7%

Row | Compound | growth
21 | CC(Br)c1nc2ccccc2cc1C(N)=O (stereo not given) | 84.9%
22 | c1cc(C2CCCCC2)ccc1OCCCCCCN1CCNCC1 | -31.3% (active)
23 | CC(O)CN(CC(C)O)N(CC(C)O)CC(C)O (stereo not given) | 101%
24 | COc1ccc2nc3cc(Cl)ccc3c(NCCCNC(C)=O)c2c1 | 15.8%
25 | O=C1N/C(=N\c2nnc(-c3ccc(O)cc3)s2)S/C1=C\c1ccccc1O | 88.4%
26 | CCCCCc1ccnc(CC(=O)c2ccc(OC)cc2)c1 | 87.4%
27 | NC(=O)CC(NC(=O)COc1ccc(Cl)cc1Cl)C(=O)O (stereo not given) | 102%
28 | COc1cc2ncnc(Nc3ccc4c(cnn4C(=O)Nc4ccccc4)c3)c2cc1OC | 60.4%
29 | CCC(C)(CC)c1ccc(O)c(C)c1 | 99%
30 | CC(O)C(N)=O (stereo not given) | 94.6%
31 | CCCCCCCCC1OC1CCCCCCCC(=O)O (stereo not given) | 101%
32 | CC(=O)NCCN | 104%
33 | COc1cc(NC(C)CCCN)c2nc(C)ccc2c1OC (stereo not given) | 47.1%
34 | O=C1/C(=C\c2cn(-c3nc(N4CCOCC4)nc(N4CCOCC4)n3)c3ccccc23)c2ccccc2N1c1c(Cl)cccc1Cl | 50.6%
35 | Cc1cc2c(-c3nc4ccccc4n3C)c(O)c(O)cc2c(O)c1-c1c(C)cc2c(-c3nc4ccccc4n3C)c(O)c(O)cc2c1O | 19.6%
36 | O=C(CN1CCN(c2cccc(Cl)c2)CC1)N1CCN(c2nnc(-c3ccc(Cl)cc3)c(-c3ccc(Cl)cc3)n2)CC1 | 55.4%
37 | CCCC(=O)NNc1[nH]c(-c2cc(OC)c(OC)c(OC)c2)cc1C(=O)OCC | 117%
38 | CSCc1ncc(-c2ccc(C(F)(F)F)cc2)c(NC2CCCCCC2)n1 | 68% [25 µM]
39 | CCOC1=C(Cl)C(=O)C(OCC)=C(Cl)C1=O | 99.5%
40 | CC(=O)c1nn(-c2ccc(C)cc2)cc1C(=O)c1cc2c(ccc3ccccc32)oc1=O | 87.5%

System: HCT-116 colon
Assay: as above
Conditions: 10 µM unless noted

Row | Compound | growth
41 | CC1Cc2cc(F)ccc2-n2cccc21 (stereo not given) | 114%
42 | Cc1c(O)c(N=Nc2ccc(C(=O)O)c(O)c2)c2ccccc2c1O | 98.1%
43 | COc1ccc(-c2nc(Nc3nc4ccccc4[nH]3)nc(N)c2C#N)cc1 | 93.8%
44 | CC(C)(C)c1ccc([I+]c2ccc(C(C)(C)C)cc2)cc1 | 7.47% (active)
45 | C=CN(C)S(C)(=O)=O | 19.7%
46 | CCOC(=O)C1CCCN1C(=O)C1(NC(C)=O)CCCC1 (stereo not given) | 96.4%
47 | COc1cc(OC)c(NC(=O)n2ncc3cc(Nc4ncnc5ccccc45)ccc32)cc1Cl | 101%
48 | Cc1ccc([C@@H]2C[C@H](O)Cc3ccccc3N2)s1 | 116%
49 | CCCCCCCCCCC1OC(C)CC(C)O1 (stereo not given) | 97.3%
50 | CCc1c(C)c2ccc(OCC(=O)N=Nc3c(O)[nH]c4ccccc34)c(C)c2oc1=O | -7.72% (active)
51 | COc1ccccc1Cn1cc2c(c1)-c1oncc1CC2 | 9.05% (active)
52 | CC[C@H](Nc1ncnc2nc[nH]c12)c1nc2cccc(NCc3ccc(C(=O)NO)nc3)c2c(=O)n1-c1ccccc1 | 9.03% (active)
53 | COc1ccc(CNCCCN2C(=O)c3ccc4c5c(ccc(c35)C2=O)C(=O)N(CCCNCc2ccc(OC)c(OC)c2OC)C4=O)c(OC)c1OC | -71.2% (active)
54 | O=C(N/N=C/c1coc2ccccc2c1=O)c1cc2oc(-c3ccccc3)cc2[nH]1 | 96.5%
55 | CCOC(=O)c1cc(C(=O)c2ccc(Br)cc2)n2cc(C)cc(C)c12 | 75.3%
56 | O=C(/C=C1\C(=O)N(Cc2ccccc2)c2ccccc21)c1ccc(OCCN2CCCCC2)cc1 | -3.84% (active)
57 | Cc1nnc(/N=C2\NC(=O)/C(=C/C=C/c3ccccc3)S2)s1 | 36.9%
58 | O=c1oc2ccc3ccccc3c2cc1-c1ccnc2[nH]c(=S)[nH]c(=O)c12 | 93.9%
59 | Cn1cnc2nc[nH]c2c1=S | 106%
60 | COc1ccc(Cn2cc3c(c2-c2ccc(O)cc2)CCc2cnoc2-3)cc1 | 11.1%

Row | Compound | growth
61 | CC(Br)c1nc2ccccc2cc1C(N)=O (stereo not given) | 106%
62 | c1cc(C2CCCCC2)ccc1OCCCCCCN1CCNCC1 | -61.7% (active)
63 | CC(O)CN(CC(C)O)N(CC(C)O)CC(C)O (stereo not given) | 102%
64 | COc1ccc2nc3cc(Cl)ccc3c(NCCCNC(C)=O)c2c1 | 21%
65 | O=C1N/C(=N\c2nnc(-c3ccc(O)cc3)s2)S/C1=C\c1ccccc1O | 91.7%
66 | CCCCCc1ccnc(CC(=O)c2ccc(OC)cc2)c1 | 78.2%
67 | NC(=O)CC(NC(=O)COc1ccc(Cl)cc1Cl)C(=O)O (stereo not given) | 101%
68 | COc1cc2ncnc(Nc3ccc4c(cnn4C(=O)Nc4ccccc4)c3)c2cc1OC | 95.8%
69 | CCC(C)(CC)c1ccc(O)c(C)c1 | 96.6%
70 | CC(O)C(N)=O (stereo not given) | 94.2%
71 | CCCCCCCCC1OC1CCCCCCCC(=O)O (stereo not given) | 101%
72 | CC(=O)NCCN | 102%
73 | COc1cc(NC(C)CCCN)c2nc(C)ccc2c1OC (stereo not given) | 102%
74 | O=C1/C(=C\c2cn(-c3nc(N4CCOCC4)nc(N4CCOCC4)n3)c3ccccc23)c2ccccc2N1c1c(Cl)cccc1Cl | 71.6%
75 | Cc1cc2c(-c3nc4ccccc4n3C)c(O)c(O)cc2c(O)c1-c1c(C)cc2c(-c3nc4ccccc4n3C)c(O)c(O)cc2c1O | 7.37% (active)
76 | O=C(CN1CCN(c2cccc(Cl)c2)CC1)N1CCN(c2nnc(-c3ccc(Cl)cc3)c(-c3ccc(Cl)cc3)n2)CC1 | 53.5%
77 | CCCC(=O)NNc1[nH]c(-c2cc(OC)c(OC)c(OC)c2)cc1C(=O)OCC | 93%
78 | CSCc1ncc(-c2ccc(C(F)(F)F)cc2)c(NC2CCCCCC2)n1 | 38.1% [25 µM]
79 | CCOC1=C(Cl)C(=O)C(OCC)=C(Cl)C1=O | 113%
80 | CC(=O)c1nn(-c2ccc(C)cc2)cc1C(=O)c1cc2c(ccc3ccccc32)oc1=O | 89.4%
